The subject of experiment [1] is MCC-13. Kind of experiment: qHTS assay to identify novel small-molecules to repurpose for Merkel cell carcinoma treatment (AID 1296009). Also: nearly all actives have a fitted effect of over 60% in size. The settings on record: MCC and control cell lines, CellTiter-Glo viability, 72 h; series mostly up to 46 µM. In a few lines: (§1)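 CellTiter-Glo luminescence after 72 hr compound exposure at 37 degree celsius gave cell viability. Libraries NPC and MIPE were run as 8- and 11-point dose responses; RLUs normalized to DMSO (negative) and no-cell (cytotoxicity) controls.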
A general note: qHTS replaces the single test concentration by a dilution series.

Experiment [2] concerns MCC-26. Described as above. The settings on record: MCC and control cell lines, CellTiter-Glo viability, 72 h; series mostly up to 46 µM. Summed up:
as §1

For experiment [3], the system named is MKL-1. The experiment is described as above. The settings on record: MCC and control cell lines, CellTiter-Glo viability, 72 h; series mostly up to 46 µM. Summed up:
as §1
For orientation: ATP-based viability assays read luminescence as a measure of living cells.

In experiment [4] the test system is MKL-2. The experiment is described as above. The settings on record: MCC and control cell lines, CellTiter-Glo viability, 72 h; series mostly up to 46 µM. In a few lines: as §1
The subject of experiment [5] is UISO. The description is as above. The settings on record: MCC and control cell lines, CellTiter-Glo viability, 72 h; series mostly up to 46 µM. In a few lines:
as §1

In experiment [6] the test system is C33A. Kind of experiment: Primary qHTS to identify gynecologic anti-cancer compounds using libraries of approved drugs and bioactive compounds (AID 1345084). Also: nearly all actives have a fitted effect of over 55% in size. Also: potency is read from the fitted curve at half-maximal effect. The note with it: Gynecologic cancer cell panel viability, ATPlite luminescence, 48 h; series mostly up to 57.5 µM. In a few lines:
(§2)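 ATP-based viability (ATPlite), 1,000 cells/well, 16 h pre-incubation, 48 h compound at 37 C, 5% CO2, 15 min RT before read.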

Experiment [7] has as its system CASKI. Described as above. The settings on record: Gynecologic cancer cell panel viability, ATPlite luminescence, 48 h; series mostly up to 57.5 µM. Summed up: as §2
For experiment [8], the system named is NIH3T3. Briefly: qHTS assay to identify novel small-molecules to repurpose for Merkel cell carcinoma treatment (AID 1296009). Also: nearly all actives have a fitted effect of over 60% in size. The settings on record: MCC and control cell lines, CellTiter-Glo viability, 72 h; at 44.8 µM (top of the series). In a few lines:
as §1

Experiment [9] relates to HEK293T. Described as above. The note with it: MCC and control cell lines, CellTiter-Glo viability, 72 h; at 44.8 µM (top of the series). Summed up: as §1
For experiment [10], the system named is WaGa. Described as above. The settings on record: MCC and control cell lines, CellTiter-Glo viability, 72 h; series mostly up to 46 µM. In a few lines: as §1

Results filed as inconclusive are left out. Activity calls are given as the source filed them. Calls follow the shape of the dose curve; as a rule, active = well fitted curve in the direction sought with a large enough effect; inconclusive = small, poorly fitted or top-dose-only effect, or another doubt; inactive = no such curve, though single readings can be large; an effect the other way counts as inactive or inconclusive.

`O=C1c2ccccc2C(=O)c2c1ccc(O)c2O`: the call in experiment [1], in [2], in experiment [3], in [4] and in experiment [5] was inactive. The Potency entry in [6] and in experiment [7] was “inactive” in each case.
As to `CCN(CC)CCOCCOC(=O)C(CC)(CC)c1ccccc1`, the Potency result in experiment [6] and in experiment [7] was “inactive” in each case.
Regarding `COc1ccc(C[C@H](C)NC[C@@H](O)c2ccc(O)c(NC=O)c2)cc1`, the Potency result in experiment [6] and in [7] was “inactive” in each case.
Consider `C/C(=C\C(=O)OCCCCCCCCC(=O)O)C[C@@H]1OC[C@H](C[C@@H]2O[C@H]2[C@@H](C)[C@H](C)O)[C@@H](O)[C@H]1O`, for which the Potency result in experiment [6] and in experiment [7] was “inactive” in each case.
For the compound `O=C(O)Cc1cc(I)c(Oc2ccc(O)c(I)c2)c(I)c1`, the outcome in experiment [8] was inactive. The Potency result in [6] and in experiment [7] was “inactive” in each case.
Regarding `O=C(OCc1ccccc1)c1ccc(O)cc1`, the call in [9], in [1], in [2], in [3], in experiment [4] and in experiment [5] was inactive. Further, in [10], the compound was called inactive. Moreover, the Potency entry in [6] and in experiment [7] was “inactive” in each case.
On to `CN(C)CCCSc1ccccc1NC(=O)/C=C/c1ccccc1`, for which the compound was classed as inactive in experiment [1], in experiment [2], in experiment [3], in experiment [4], in experiment [5] and in experiment [10]. Besides, the Potency entry in [6] and in experiment [7] was “inactive” throughout.
For `C=C1[C@H](CO)[C@@H](O)C[C@@H]1n1cnc2c(=O)[nH]c(N)nc21`, the Potency entry in experiment [6] and in [7] was “inactive” in each case.
For the compound `C[C@H]1O[C@@H](O[C@H]2[C@@H](O)C[C@H](O[C@H]3[C@@H](O)C[C@H](O[C@H]4CC[C@@]5(C)[C@H](CC[C@@H]6[C@@H]5C[C@@H](O)[C@]5(C)[C@@H](C7=CC(=O)OC7)CC[C@]65O)C4)O[C@@H]3C)O[C@@H]2C)C[C@H](O)[C@@H]1O`, the Potency in [6] is 79.4 nM (active); in [7], 447 nM (active).
With `COc1ccc2nc(NC(=O)Nc3ccccc3)sc2c1`, the compound was called inactive in [1], in experiment [2], in experiment [3], in experiment [4] and in [5]. Further, the Potency in [7] was 12600 nM (active).
As to `CC(=O)Oc1cccc2c1C(=O)c1c(OC(C)=O)cc(C(=O)O)cc1C2=O`, the compound was classed as inactive in [1], in [2], in experiment [3], in experiment [4] and in [5]. Further, the Potency result in experiment [6] was “inactive”.
Take `Nc1ccc(N=Nc2ccccc2)c(N)n1`: the outcome in experiment [1], in experiment [2], in experiment [3], in experiment [4], in [5] and in [10] was inactive. Besides, the Potency entry in experiment [6] and in experiment [7] was “inactive” in each case.
With `C[C@]12CC[C@@H]3c4ccc(OC(=O)c5ccccc5)cc4CC[C@H]3[C@@H]1CC[C@@H]2O`, in [8], the outcome was inactive. The Potency result in [6] and in experiment [7] was “inactive” each time.
For `CO[C@H]1C[C@@H]2CC[C@@H](C)[C@@](O)(O2)C(=O)C(=O)N2CCCC[C@H]2C(=O)O[C@H]([C@H](C)C[C@@H]2CC[C@@H](OC(=O)C(C)(CO)CO)[C@H](OC)C2)CC(=O)[C@H](C)/C=C(\C)[C@@H](O)[C@@H](OC)C(=O)[C@H](C)C[C@H](C)/C=C/C=C/C=C/1C`, the Potency entry in experiment [6] and in experiment [7] was “inactive” throughout.
Consider `N[C@@H](Cc1cc(I)c(Oc2ccc(O)c(I)c2)c(I)c1)C(=O)O`, for which the Potency entry in [6] and in experiment [7] was “inactive” in each case.
Regarding `CC1CC(OC(=O)C(O)c2ccccc2)CC(C)(C)C1` (stereo not given), the Potency result in experiment [6] and in experiment [7] was “inactive” each time.
For the compound `CC(=O)Nc1ccc(NC(=S)NC(=O)c2ccc(C(C)(C)C)cc2)cc1`, the Potency entry in experiment [6] and in [7] was “inactive” in each case.
Take `CC(C)(C)c1ccc(CN2CCN(C(c3ccccc3)c3ccc(Cl)cc3)CC2)cc1` (stereo not given): the compound was called inactive in experiment [8]. The Potency entry in experiment [6] and in [7] was “inactive” in each case.
On to `C=C1CC[C@H](O)CC1=C/C=C1\CCC[C@]2(C)[C@@H]([C@H](C)/C=C/[C@H](C)C(C)C)CC[C@@H]12`, for which the Potency result in experiment [6] and in [7] was “inactive” throughout.
With `O=C(O)CCC(=O)c1ccc(-c2ccccc2)cc1`, the outcome in experiment [1], in experiment [2], in experiment [3], in experiment [4], in experiment [5] and in experiment [10] was inactive. The Potency entry in experiment [6] and in [7] was “inactive” each time.
On to `Oc1ccc(/C=C/c2cc(O)cc(O)c2)cc1`, for which the compound was called inactive in experiment [1], in experiment [2], in [3] and in [5].

(Values after PubChem BioAssay (NCATS).)
